Source: the supplement of paper PMC4188521

The targets below were run with CCc1cnn2c(NCc3ccc[n+]([O-])c3)cc(N3CCCC[C@H]3CCO)nc12 [dinaciclib] (assay: cell viability remaining relative to DMSO control; higher = less cytotoxic (more viable cells)). Settings: 100 nM; 24 h.
Outline: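 Remaining viability is reported relative to DMSO-treated control wells, as a percentage of the DMSO control, using CellTiter-Glo ATP luminescence. Solid tumour cell lines from commercial cell banks were treated with 100 nM of the test compound for 24 hr, with final DMSO ≤0.2%. Results are averaged over 2–6 plates with triplicate wells on each plate.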

Target | cell viability remaining
H2122 | 48.2%
G361 | 4.9%
HS940T | 78.6%
U2OS | 36.4%
EFO21 | 93.6%
SCC25 | 20.5%
MEWO | 52.8%
A673 | 29.2%
H1437 | 41.9%
AN3CA | 13.9%
H2452 | 21.1%
SCC9 | 64.4%
EFE184 | 93.1%
MALME3M | 54.4%
769P | 57.5%
A172 | 73.1%
MDAMB175VII | 36%

Target | cell viability remaining
T84 | 76.2%
NCI-H1395 | 36%
T98G | 53.4%
SW480 | 81.7%
HS852T | 54.3%
MSTO211H | 68.4%
H526 | 16.7%
LS513 | 55.8%
OAW42 | 44.2%
HEC50B | 83.4%
WM2664 | 68.9%
AGS | 46.7%
CAL51 | 43.8%
AU565 | 39.3%
HCT15 | 45.4%
SKNDZ | 44.1%
HS746T | 83%
